Results from PubChem BioAssay (NCATS).
Records with an inconclusive call do not appear. The source made the active and inactive calls. Calls come from the whole dose curve; as a rule, active = well fitted inhibition curve with a large enough effect; inconclusive = small, poorly fitted or top-dose-only effect; inactive = flat fitted curve, though single readings scatter.

Columns and labels:
Assay in all cases: qHTS profiling for inhibitors of Plasmodium falciparum proliferation (AID 504749); note: nearly all actives have a fitted effect of over 60% in size
CP217 = conditions: P. falciparum in erythrocytes, SYBR Green DNA, 72 h; series mostly up to 28.7 µM
Procedure, shortened: (§1)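 SYBR Green fluorescence of parasite DNA, read after lysis and overnight dark incubation, measured growth over 72 h in erythrocyte culture at 0.3% parasitemia and 2.5% hematocrit. Data normalised to DMSO and 0.29 uM artemisinin, with plate-drift correction.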

CP238 = conditions: P. falciparum in erythrocytes, SYBR Green DNA, 72 h; series mostly up to 28.7 µM
Procedure, shortened: as §1

CP247 = conditions: P. falciparum in erythrocytes, SYBR Green DNA, 72 h; series mostly up to 28.7 µM
Procedure, shortened: as §1

CP250 = conditions: P. falciparum in erythrocytes, SYBR Green DNA, 72 h; series mostly up to 12.8 µM
Procedure, shortened: as §1

CP252 = conditions: P. falciparum in erythrocytes, SYBR Green DNA, 72 h; series mostly up to 12.8 µM
Procedure, shortened: as §1

CP256 = conditions: P. falciparum in erythrocytes, SYBR Green DNA, 72 h; series mostly up to 28.7 µM
Procedure, shortened: as §1

CP262 = conditions: P. falciparum in erythrocytes, SYBR Green DNA, 72 h; series mostly up to 28.7 µM
Procedure, shortened: as §1

CP268 = conditions: P. falciparum in erythrocytes, SYBR Green DNA, 72 h; series mostly up to 28.7 µM
Procedure, shortened: as §1

CP269 = conditions: P. falciparum in erythrocytes, SYBR Green DNA, 72 h; series mostly up to 28.7 µM
Procedure, shortened: as §1

CP286 = conditions: P. falciparum in erythrocytes, SYBR Green DNA, 72 h; series mostly up to 28.7 µM
Procedure, shortened: as §1

CP291 = conditions: P. falciparum in erythrocytes, SYBR Green DNA, 72 h; series mostly up to 28.7 µM
Procedure, shortened: as §1

CP297 = conditions: P. falciparum in erythrocytes, SYBR Green DNA, 72 h; series mostly up to 28.7 µM
Procedure, shortened: as §1

CP305 = conditions: P. falciparum in erythrocytes, SYBR Green DNA, 72 h; series mostly up to 28.7 µM
Procedure, shortened: as §1

CP315 = conditions: P. falciparum in erythrocytes, SYBR Green DNA, 72 h; series mostly up to 28.7 µM
Procedure, shortened: as §1

CP325 = conditions: P. falciparum in erythrocytes, SYBR Green DNA, 72 h; series mostly up to 28.7 µM
Procedure, shortened: as §1

CP329 = conditions: P. falciparum in erythrocytes, SYBR Green DNA, 72 h; series mostly up to 28.7 µM
Procedure, shortened: as §1

DIV17 = conditions: P. falciparum in erythrocytes, SYBR Green DNA, 72 h; series mostly up to 28.7 µM
Procedure, shortened: as §1

DIV30 = conditions: P. falciparum in erythrocytes, SYBR Green DNA, 72 h; series mostly up to 28.7 µM
Procedure, shortened: as §1

Dd2 = conditions: P. falciparum in erythrocytes, SYBR Green DNA, 72 h; series mostly up to 28.7 µM
Procedure, shortened: as §1

FAB9 = conditions: P. falciparum in erythrocytes, SYBR Green DNA, 72 h; series mostly up to 28.7 µM
Procedure, shortened: as §1

HB3 = conditions: P. falciparum in erythrocytes, SYBR Green DNA, 72 h; series mostly up to 28.7 µM
Procedure, shortened: as §1

ICS = conditions: P. falciparum in erythrocytes, SYBR Green DNA, 72 h; series mostly up to 28.7 µM
Procedure, shortened: as §1

JCK = conditions: P. falciparum in erythrocytes, SYBR Green DNA, 72 h; series mostly up to 28.7 µM
Procedure, shortened: as §1

N140 = conditions: P. falciparum in erythrocytes, SYBR Green DNA, 72 h; series mostly up to 28.7 µM
Procedure, shortened: as §1

P93_24 = conditions: P. falciparum in erythrocytes, SYBR Green DNA, 72 h; series mostly up to 28.7 µM
Procedure, shortened: as §1

P94_40 = conditions: P. falciparum in erythrocytes, SYBR Green DNA, 72 h; series mostly up to 28.7 µM
Procedure, shortened: as §1

PC15 = conditions: P. falciparum in erythrocytes, SYBR Green DNA, 72 h; series mostly up to 28.7 µM
Procedure, shortened: as §1

SC27B = conditions: P. falciparum in erythrocytes, SYBR Green DNA, 72 h; series mostly up to 28.7 µM
Procedure, shortened: as §1

TAB113 = conditions: P. falciparum in erythrocytes, SYBR Green DNA, 72 h; series mostly up to 28.7 µM
Procedure, shortened: as §1

W2 = conditions: P. falciparum in erythrocytes, SYBR Green DNA, 72 h; series mostly up to 12.8 µM
Procedure, shortened: as §1

Measured: Potency
Potency is the fitted concentration of half-maximal effect.

CC(=O)OC1C[C@H](O[C@@H]2C(O)C[C@H](O[C@@H]3C(O)C[C@@H](OC4CC[C@]5(C)C(CCC6C5CC(O)[C@@]5(C)C(C7=CC(=O)OC7)CC[C@@]65O)C4)OC3C)OC2C)O[C@H](C)[C@H]1O[C@H]1OC(CO)C(O)C(O)C1O (stereo not given in full)
active: DIV17 13.5 µM | HB3 12.6 µM | ICS 5.62 µM | P93_24 12.6 µM | PC15 5.01 µM | W2 13.5 µM
inactive: all other assays above
